High-throughput results: PubChem, National Center for Advancing Translational Sciences (NCATS)
FBPA coupling cs: coupling enzyme interference in Giardia aldolase counter-screen | AID 2472 | 290,000 compounds, 0.67% hits | activity change, negative = inhibition, % at 58.2 µM, hits read low | coupling enzyme system counterscreen, AmpLite Red fluorescence; in the data active = activity change below about -30%
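Activity here indicates interference with the coupling reaction, not aldolase inhibition. Compounds at 57.5 uM final met coupling enzymes for 10 min at RT; substrate and AmpLite Red detection followed, with a 525/598 nm fluorescence read after 20 min.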
VP16 counter: counter-screen for ROR gamma inhibitors: Gal4-VP16 reporter. 310,000 compounds, 3.5% hits. Drosophila S2 Gal4-VP16 UAS-luciferase, luminescence, 20 h. Potency, µM (top dose mostly 53.6 µM), actives largely listed as inhibitors. AID 2546;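 note: Gal4-VP16 expression switched on by copper sulfate through the metallothionein promoter; nearly all actives have a fitted effect of over 50% in size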
TrxR1 inh: rat TrxR1 inhibition | recombinant rTrxR1, NADPH fluorescence consumption, selenite substrate | Potency, µM (highest dose often 114 µM), usual class: inhibitors | O89049 | 390,000 compounds, 1% hits; note: nearly all actives have a fitted effect of over 65% in size
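Rat TrxR1 (90 nM in the dispensed reagent) was pre-reduced with 400 uM NADPH for 5 min at room temperature, then incubated with compound for 15 min. After 400 uM selenite was added, NADPH fluorescence (Ex 340/Em 450 nm) was followed for 8 min.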
RORgamma inh: inhibitors of mouse ROR gamma transcriptional activity; P51450; Drosophila S2 Gal4-RORgamma UAS-luciferase reporter, 20 h; Potency, µM (series often up to 53.6 µM), hits mostly inhibitors; 310,000 compounds, 5.4% hits; AID 2551; note: nearly all actives have a fitted effect of over 60% in size
Target sequence (P51450 whole entry, looked up, the tested form may be a part): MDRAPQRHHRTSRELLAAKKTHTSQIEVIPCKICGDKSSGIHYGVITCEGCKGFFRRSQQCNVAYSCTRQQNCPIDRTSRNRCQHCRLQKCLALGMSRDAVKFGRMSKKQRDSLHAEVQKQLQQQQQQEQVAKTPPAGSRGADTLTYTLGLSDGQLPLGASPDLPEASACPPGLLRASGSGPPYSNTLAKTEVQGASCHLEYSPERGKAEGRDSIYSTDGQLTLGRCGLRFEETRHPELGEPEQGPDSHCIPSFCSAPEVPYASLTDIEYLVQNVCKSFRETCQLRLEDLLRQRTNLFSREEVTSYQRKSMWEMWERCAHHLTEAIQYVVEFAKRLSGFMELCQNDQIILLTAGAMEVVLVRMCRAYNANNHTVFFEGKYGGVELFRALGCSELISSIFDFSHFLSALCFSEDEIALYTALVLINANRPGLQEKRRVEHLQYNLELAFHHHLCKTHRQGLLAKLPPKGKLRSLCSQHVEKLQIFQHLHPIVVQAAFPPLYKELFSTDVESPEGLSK
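Using a luciferase readout, inhibitors were identified by reduced reporter activity in Drosophila cells coexpressing a copper-inducible Gal4–ROR gamma fusion and UAS-driven Photinus luciferase, incubated 20 hr after 700 uM copper sulfate.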
GALK inhibitor: galactokinase (human) inhibition; P51570; Purified GALK, Kinase-Glo residual ATP luminescence; Potency, µM (top dose mostly 57.5 µM), hits mostly inhibitors; 270,000 compounds, 0.007% hits
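Kinase-Glo Plus luminescence measured ATP left after a 1 h room-temperature reaction. The reaction used 5 nM GALK, 100 uM galactose and 35 uM ATP at pH 8.0 (20 mM HEPES, 5 mM MgCl2, 60 mM NaCl, 1 mM DTT, 0.01% BSA).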
TrxR1 substrate: substrates of rat thioredoxin reductase 1 | purified TrxR1 substrate turnover, NADPH consumption readout | Potency, µM (doses to about 114 µM) | 390,000 compounds, 0.01% hits; note: nearly all actives have a fitted effect of over 50% in size
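Rat TrxR1, dispensed at 90 nM, was prereduced with 400 uM NADPH (final) for 5 min at ~22 deg C, then incubated with compound 15 min before 400 uM selenite. A first-read NADPH fluorescence drop versus no-compound background flagged substrates.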
Hits are given with their value; - = inactive; ? = inconclusive; . = no result shown; [ ] = dose if it differs, or a comment. Hits are enriched below; roughly 5.9% of the tested compounds scored in any of these assays. Unless noted, calls come from the whole dose curve; as a rule, active = well fitted curve in the direction sought with a large enough effect; inconclusive = small, poorly fitted or top-dose-only effect, or another doubt; inactive = no such curve, though single readings can be large; an effect the other way counts as inactive or inconclusive.

SMILES	FBPA coupling cs	VP16 counter	TrxR1 inh	RORgamma inh	GALK inhibitor	TrxR1 substrate
COc1ccc(/C=C\C(=O)c2c(O)ccc3c(C)cc(=O)oc23)cc1OC	-	?	-	13µM	-	-
COc1ccc(CNc2ncnc3sccc23)cc1	-	?	-[0.457 µM]	?	-	-
CCOc1ccc(Nc2c3c(nc4nncn24)CCC3)cc1	.	.	-	.	.	-
Cc1ccc(NC(=O)c2cnn(-c3ccccc3)c2C)cc1C	-	?	-	5.01µM	-	-
CCN(CC)CCN(C)Cc1nc(C(c2ccccc2)c2ccccc2)no1	-	-	-	-	-	-
O=C(Nc1nccs1)c1cc(N2CCOCC2)nc2ccccc12	-	-	-[0.457 µM]	?	-	-
COc1cc(Cl)ccc1NC(=S)N(CCN(C)C)C(C)c1ccncc1 (stereo unspecified)	-	-	-	-	-	-
Cc1c(CCC(=O)N2CCC[C@H]2C(=O)O)c(=O)oc2cc3oc4c(c3cc12)CCCC4	-	?	-	1.3µM	.	-
CCC(=O)c1cc(F)c(N2CCN(C(=O)Cc3ccccc3)CC2)cc1C	-	13µM	-	-	-	-
c1coc(-c2nc3cc4ccccc4cc3nc2-c2ccco2)c1	.	.	4.5µM	.	.	-
COCCN(CC(=O)NC1CCCCC1)C(=O)/C=C/C(=O)c1ccc(OC)cc1O	-	-	2µM	-	-	-
CCCCNC(=S)NNC(=O)c1csc(C)c1	-	-	-	-	-	-
CC(C)CNC(CC(=O)Nc1cccc([N+](=O)[O-])c1)C(=O)O (stereo unspecified)	-	-	-	-	-	-
Cc1ccc2nc(-c3ccccc3)c(CN3CCSCC3)n2c1	-	-	-	16µM	-	-
COc1cccc(C(=O)/C=C/Nc2ccc(NC(C)=O)cc2)c1	-	-	-	?	-	-
CCN(CC)CCn1c(NC(=O)c2ccc(C(F)(F)F)cc2)nc2ccccc21	-	0.35µM	-	0.22µM	-	-
CCC(=O)N(CC)C1=C(O)c2ccccc2C(=O)C1=O	-61	?	1.1µM	?	-	-
COc1ccc(/C=N/NC(=O)c2[nH]c3ccc(Cl)cc3c2-c2ccccc2)c(C(=O)O)c1OC	-	-	-	-	-	-
CC(C)(C)c1ccc(C(=O)N/N=C/c2ccccn2)cc1	-	4.5µM	-	1.4µM	-	-
COc1ccccc1CNc1ccc(N2CCOCC2)c(C(=O)O)c1	-	-	-	-	-	-
CC(=O)OCc1cc2cccc(C)c2[nH]c1=O	-	-	-	-[10 µM]	-	-
CCC(=O)N(CCN1CCOCC1)Cc1cc2cc3c(cc2nc1Cl)OCO3	-	-	-	?	-	-
CCN=c1scc(-c2ccco2)n1/N=C/c1ccc(O)cc1	-	0.501µM	-	0.1µM	-	-
O=C(CN1CCCCC1)Nc1nnc(-c2ccc([N+](=O)[O-])cc2)s1	-	-	-	10µM	-	-
O=C(NC(=S)NNC(=O)c1cccs1)c1ccc(Br)o1	-	-	-	-	-	-
SMILES	FBPA coupling cs	VP16 counter	TrxR1 inh	RORgamma inh	GALK inhibitor	TrxR1 substrate
Cc1ccc(OCC(=O)Nc2ccc(-c3nc4ccc(C)cc4o3)cc2)cc1	.	.	-	.	.	-[0.457 µM]
O=S(=O)(NCc1ccccc1)c1ccc2[nH]c3c(c2c1)CCCCC3	.	.	-	.	.	-
CSCSC1=C(C#N)C(c2ccc(Cl)cc2)C(C(C)=O)=C(C)N1 (stereo unspecified)	-	?	.	14.1µM	-	.
O=C(CSc1nc2ccncc2[nH]1)Nc1ccccc1C(F)(F)F	-	-	-	?	-	-
Cc1nn(C)c(C)c1Sc1ccc(Br)cc1	-	-	-	-	-	-
O=C(N/N=C/C=C/c1ccccc1[N+](=O)[O-])c1cccs1	-	?	-	?	-	-
O=C(O)c1csc(N/N=C/c2ccc(Br)cc2)n1	-	5µM	-	2.5µM	-	-
Nc1ccc2nc(-c3cccc(-c4nc5ccc(N)cc5[nH]4)c3)[nH]c2c1	-	-	-	-	-	-
COc1ccccc1NC(=O)CSc1nnc(N)s1	.	.	13µM	.	.	-
NC(=O)c1ccc(SCC(=O)OCC(=O)N2CCCCC2)c([N+](=O)[O-])c1	.	.	-	.	.	-
